Test results from PubChem BioAssay (NCI).
The panel holds about 79,000 compounds, 15% with a hit somewhere; the sample as a whole holds those more often. The source made the active and inactive calls. Rule as the data show it: active = growth inhibition above about 70%; inactive = the rest.

Assays:
[1] = NCI Yeast Anticancer Drug Screen. Data for the rad50 strain (AID 155);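 also: 0% = growth of vehicle-only cultures of the same strain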; conditions: S. cerevisiae rad50 strain growth inhibition, active compounds read high
Method in brief: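 A DNA repair-deficient yeast mutant serves as the test organism; compound-induced growth inhibition is calculated against vehicle-treated cells.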

[2] = NCI Yeast Anticancer Drug Screen. Data for the mec2-1 strain (AID 157); conditions: S. cerevisiae mec2-1 strain, active compounds read high
Method in brief: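 Vehicle-treated cultures served as reference for growth inhibition of compound-exposed mec2-1 yeast.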

[3] = NCI Yeast Anticancer Drug Screen. Data for the sgs1 mgt1 strain (AID 161);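 also: 0% = growth of cultures given vehicle only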; conditions: S. cerevisiae sgs1 mgt1 strain, active compounds read high
Method in brief: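 Mutant yeast exposed to compound; growth scored against vehicle-only wells.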

[4] = NCI Yeast Anticancer Drug Screen. Data for the cln2 rad14 strain (AID 165);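 also: 0% = growth equal to vehicle treated cultures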; conditions: S. cerevisiae cln2 rad14 strain, active compounds read high
Method in brief: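 Each compound was tested on cln2 rad14 yeast. Inhibition of growth was calculated against vehicle-exposed controls.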

[5] = NCI Yeast Anticancer Drug Screen. Data for the bub3 strain (AID 167); conditions: S. cerevisiae bub3 mutant strain, active compounds read high
Method in brief: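 Inhibition values come from growth of compound-treated mutant yeast normalised to vehicle-treated controls.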

[6] = NCI Yeast Anticancer Drug Screen. Data for the mlh1 rad18 strain (AID 175); conditions: S. cerevisiae mlh1 rad18 strain growth inhibition, active compounds read high
Method in brief: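 Vehicle-treated cultures served as the reference for growth inhibition in a yeast strain carrying DNA damage repair alterations exposed to each compound.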

[7] = at 5.0 µM (retest, dose inferred, filed as 0.5)
[8] = at 50.0 µM (retest, dose inferred, filed as 5.0)

Measured: growth inhibition

[O-]c1c2cc(-[n+]3c(-c4ccccc4)cc(-c4ccccc4)cc3-c3ccccc3)cc1CO[C@@H](c1ccccc1)[C@H](c1ccccc1)OCc1cccc(n1)CO[C@@H](c1ccccc1)[C@H](c1ccccc1)OC2
active: [1]; [7] 98% | [1]; [8] 96% | [1]; at 50.0 µM 87.2% | [2]; [7] 98% | [2]; [8] 98% | [2]; at 50.0 µM 90.8% | [3]; [7] 100% | [3]; [8] 98% | [3]; at 50.0 µM 90.5% | [4]; [7] 97% | [4]; [8] 98% | [4]; at 50.0 µM 90.2% | [5]; [7] 99% | [5]; [8] 99% | [5]; at 50.0 µM 89.3% | [6]; [7] 98% | [6]; [8] 97% | [6]; at 50.0 µM 86.7%

Cc1ccc(C(=O)OCC(C)C)cc1N=NN(C)C
inactive: [1]; [7] 4% | [1]; [8] 21% | [1]; at 50.0 µM 68.8% | [2]; [7] -3% | [2]; [8] -6% | [2]; at 50.0 µM 19.9% | [3]; [7] -5% | [3]; [8] 14% | [3]; at 50.0 µM 29.4% | [4]; [7] 7% | [4]; [8] 31% | [4]; at 50.0 µM 38.8% | [5]; [7] -1% | [5]; [8] 48% | [5]; at 50.0 µM 31.1% | [6]; [7] -24% | [6]; [8] 38% | [6]; at 50.0 µM 8.3%

Clc1ccc2nc(Cl)c(Cl)nc2c1
inactive: [1]; [7] -143% | [1]; [8] 42% | [2]; [7] -43% | [2]; [8] 27% | [2]; at 50.0 µM 45.3% | [3]; [7] -56% | [4]; [7] -54% | [4]; [8] 51% | [4]; at 50.0 µM 59.5% | [5]; [7] -71% | [5]; [8] 44% | [5]; at 50.0 µM 65.2% | [6]; [7] -137% | [6]; [8] 62% | [6]; at 50.0 µM 69.6%
active: [1]; at 50.0 µM 81.3% | [3]; [8] 76% | [3]; at 50.0 µM 88.9%

OCC1(c2ccccc2)OC1c1ccccc1 (stereo not given)
inactive: [1]; [7] -156% | [1]; [8] -20% | [2]; [7] -50% | [2]; [8] -27% | [2]; at 50.0 µM 62.6% | [3]; [7] -65% | [3]; [8] 16% | [3]; at 50.0 µM 37.6% | [4]; [7] -66% | [4]; [8] -34% | [4]; at 50.0 µM 69.5% | [5]; [7] -71% | [5]; [8] -51% | [6]; [7] -146% | [6]; [8] -44% | [6]; at 50.0 µM 68%
active: [1]; at 50.0 µM 72.1% | [5]; at 50.0 µM 74.8%

O=c1c2ccccc2c2ccccc2c(=O)n1-c1cc2c3ccccc3ccc2c2ccccc12
inactive: [1]; [7] 12% | [1]; [8] 16% | [1]; at 50.0 µM -16.2% | [2]; [7] -11% | [2]; [8] 9% | [2]; at 50.0 µM -12.8% | [3]; [7] -4% | [3]; [8] 9% | [3]; at 50.0 µM -2.4% | [4]; [7] -11% | [4]; [8] -10% | [4]; at 50.0 µM 68.2% | [5]; [7] -12% | [5]; [8] -5% | [5]; at 50.0 µM -66.5% | [6]; [7] 5% | [6]; [8] 9% | [6]; at 50.0 µM 37.8%

COc1ccc(C(=O)Nc2ccccc2OC)cc1
inactive: [1]; [7] 5% | [1]; [8] 8% | [1]; at 50.0 µM 3.45% | [2]; [7] -13% | [2]; [8] -29% | [2]; at 50.0 µM 12.2% | [3]; [7] 4% | [3]; [8] 10% | [3]; at 50.0 µM 15.1% | [4]; [7] 6% | [4]; [8] 17% | [4]; at 50.0 µM 19.1% | [5]; [7] 6% | [5]; [8] 20% | [5]; at 50.0 µM 10.7% | [6]; [7] 18% | [6]; [8] 23% | [6]; at 50.0 µM 9.5%

CCN(CC)C(=O)CCCC1CCCCC1
inactive: [1]; [7] 1% | [1]; [8] 23% | [1]; at 50.0 µM 45.6% | [2]; [7] -3% | [2]; [8] 4% | [2]; at 50.0 µM 13.2% | [3]; [7] 0% | [3]; [8] 20% | [3]; at 50.0 µM 66.5% | [4]; [7] 0% | [4]; [8] 11% | [4]; at 50.0 µM -9% | [5]; [7] 6% | [5]; [8] 25% | [5]; at 50.0 µM 44% | [6]; [7] 1% | [6]; [8] 7% | [6]; at 50.0 µM 26.9%

Clc1sc2ccccc2c1Cl
inactive: [1]; [7] 2% | [1]; [8] -18% | [1]; at 50.0 µM 22.2% | [2]; [7] -5% | [2]; [8] -3% | [2]; at 50.0 µM -11.9% | [3]; [7] 2% | [3]; [8] 1% | [3]; at 50.0 µM 25.2% | [4]; [7] 4% | [4]; [8] -4% | [4]; at 50.0 µM 36.6% | [5]; [7] -79% | [5]; [8] 0% | [5]; at 50.0 µM -7.55% | [6]; [7] -1% | [6]; [8] -2% | [6]; at 50.0 µM 14.6%

O=C1c2cccc(O)c2C(=O)c2c(OC3OC(CO)C(O)C(O)C3O)cccc21 (stereo not given)
active: [1]; at 50.0 µM 76.8% | [3]; at 50.0 µM 78% | [5]; at 50.0 µM 74.8%
inactive: [1]; [7] 6% | [1]; [8] 68% | [2]; [7] 10% | [2]; [8] 48% | [2]; at 50.0 µM 24.5% | [3]; [7] 4% | [3]; [8] 52% | [4]; [7] 16% | [4]; [8] 59% | [4]; at 50.0 µM 34.4% | [5]; [7] 6% | [5]; [8] 60% | [6]; [7] -7% | [6]; [8] 62% | [6]; at 50.0 µM 47.5%

O=C(C[n+]1ccccc1Cl)c1ccc(Oc2ccc(C(=O)C[n+]3ccccc3Cl)cc2)cc1
active: [1]; at 50.0 µM 90.6% | [2]; at 50.0 µM 83.2% | [4]; at 50.0 µM 91.9% | [5]; at 50.0 µM 89% | [6]; at 50.0 µM 80.7%
inactive: [1]; [7] -34% | [1]; [8] 0% | [2]; [7] -5% | [2]; [8] -18% | [3]; [7] -11% | [3]; [8] -11% | [3]; at 50.0 µM 30.5% | [4]; [7] -14% | [4]; [8] -15% | [5]; [7] -40% | [5]; [8] -28% | [6]; [7] -33% | [6]; [8] -48%
